Screening results: PubChem, ICCB-Longwood Screening Facility, Harvard Medical School
This is a sample that favours compounds with a hit; in the whole collection about 1.4% have one here.
Polio RdRp inh = poliovirus RdRp elongation inhibitors, primary screen, biochemical, fluorescence polarization, total intensity; % elongation, % (compound at 16.7 µg/mL); poliovirus polymerase elongation; active compounds read low; 150,000 compounds, 0.66% hits; AID 588519, 2011; in the data active = % elongation below about 90%
Target sequence (P03300 1749-2209 limits assumed): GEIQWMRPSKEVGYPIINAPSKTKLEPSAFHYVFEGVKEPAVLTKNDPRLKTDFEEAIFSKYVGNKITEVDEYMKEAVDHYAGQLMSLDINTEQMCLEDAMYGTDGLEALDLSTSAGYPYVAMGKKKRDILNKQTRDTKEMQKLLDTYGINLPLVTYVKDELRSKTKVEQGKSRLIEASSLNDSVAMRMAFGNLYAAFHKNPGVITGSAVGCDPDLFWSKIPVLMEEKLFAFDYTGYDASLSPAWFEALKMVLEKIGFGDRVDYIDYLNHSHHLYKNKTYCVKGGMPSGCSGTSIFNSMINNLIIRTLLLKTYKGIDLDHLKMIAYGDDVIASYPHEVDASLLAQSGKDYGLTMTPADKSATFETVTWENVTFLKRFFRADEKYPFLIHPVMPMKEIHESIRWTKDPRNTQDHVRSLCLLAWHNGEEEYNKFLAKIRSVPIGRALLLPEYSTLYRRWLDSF
MbtI inh = MbtI salicylate synthase inhibitors, primary screen, biochemical, fluorescence intensity; AID 493033, 2011; purified MbtI enzyme, fluorescence intensity read-out; 100,000 compounds, 0.89% hits; inhibition, % (concentration not given with the values); in the data active = inhibition mostly above about 56%, no sharp cut-off; inactive = mostly below about 77%
Mtb MenB inh = M. tuberculosis MenB inhibitors, primary screen, biochemical, absorbance. 1,4-dihydroxy-2-naphthoyl-CoA synthase (Mycobacterium tuberculosis (strain ATCC 25618 / …. MenB enzyme assay, absorbance read-out. inhibition, % (concentration not given with the values). 100,000 compounds, 0.43% hits. AID 540299, 2011; in the data active = inhibition above about 21%, passing the limit was not always enough
AID504770 = growth inhibition of E. coli YBA685, primary screen, V. cholerae RctB inhibitors; E. coli YBA685 rctB-dependent plasmid, OD600 growth, 3 h; active compounds read low; 130,000 compounds, 0.27% hits; z-score (test concentration not listed); AID 504770, 2011; in the data active = z-score below about -2, passing the limit was not always enough
Numbers without * were called inactive; . = not tested or not shown; ! = not confirmed by another sample.

SMILES	Polio RdRp inh	MbtI inh	Mtb MenB inh	AID504770
O=C(Cc1nc2ccccc2[nH]1)c1ccccc1	98	7	.	1
Cc1ccccc1Cn1ccc(NC(=O)COCc2cc(-c3cccs3)on2)n1	104	0	-28	-0.55
O=C1COc2ccc(-c3csc(-n4nccc4C(F)(F)F)n3)cc2N1	87*	14	-23	-0.2
C=CCn1c(=S)[nH]c2ccccc2c1=O	104	19	31*!	0.95
O=C1NC(=S)N(c2ccccc2)C(=O)/C1=C\c1ccoc1	107	69*	-21	-0.75
CCc1ccc(CNCc2cccs2)cc1	105	-13	-51	-1.2
O=C(CSc1nc2ccccc2s1)c1ccc[nH]1	58*	10	-43	0.3
Cc1cc(N2CCCC2)ccc1/C=C/C1=CCN(C)CC1	64*	89	11	1.2
Cc1cccc(-c2nsc(SCC(=O)N3CCCCC3)n2)c1	102	49	6	0
Cc1cc(Cl)ccc1NC(=O)CC(C)CC(=O)O (stereo unspecified)	.	.	.	-0.35
NNC(=O)c1ccc(NN)cn1	104	-2	-64	-1.1
CN(CCC#N)CC1Cc2ccccc2O1 (stereo unspecified)	103	-1	45*	1.3
C=CCN(C(=O)CSc1nnc(CC)n2c1cc1oc(C)cc12)c1ccccc1	101	3	45*	0.05
N#CS/C=C/C(=O)c1ccccc1	96	100*	-51	-2.7*
CCOc1ccc2c(c1)SC1=NS(=O)(=O)CCN12	.	.	.	-0.5
COc1cccc(NC(=O)Cc2ccc(NC(=O)N3CCCCc4ccccc43)cc2)c1	104	.	.	.
CN(C)CCCNc1nn2c(=O)c3ccccc3nc2c2ccccc12	82*	-103	-4	-0.05
CC(C)N(C(=O)NC(=O)Nc1ccc(C=C(C#N)C#N)cc1)S(C)(=O)=O	88*	13	-143	-0.25
O=C1C(O)=C(O)C(=O)C(O)=C1O	97*!	-36	-5	0.3
O=C(O)CO/N=C/c1ccccc1	98	-10	6	-0.2
Nc1ncc(N=Nc2cc(C(=O)O)cc(C(=O)O)c2)s1	82*	19	-273	0
Cc1ccc(C(=O)CSc2ncn[nH]2)c(C)c1	101	70*	-2	0.1
O=C(CCCc1nnc2c(=O)n(-c3ccc(Cl)cc3)ccn12)N1CCc2ccccc2C1	102	3	13	0.4
COc1cc(N)c(Cl)cc1C(=O)OCC(=O)c1ccc2c(c1)OCCO2	100	2	-14	0.05
COc1ccc(C)cc1NS(=O)(=O)c1ccc(-c2cnc(C3CC3)o2)cc1	105	.	.	.
SMILES	Polio RdRp inh	MbtI inh	Mtb MenB inh	AID504770
CCCNC(=O)c1nc(-c2ccc(Cl)cc2)n2c1CCCCC2	105	-7	-28	1.8
Cc1nc2c3ccccc3nc(NNC(=O)CCC(=O)N3CCN(c4ccccc4F)CC3)n2n1	92	.	.	.
Cc1ccc2nc(-c3ccc(C)s3)c(Nc3ccc4c(c3)OCCO4)n2c1	84*	.	.	.
CS(=O)(=O)c1nc2ccccc2s1	89*	.	7	0.35
S=c1[nH]c2ccccc2n1C1CCCCC1	100	98*	-14	0.3
Cc1scc(-c2ccccc2)[n+]1CCO	104	54*	-3	-0.25
COC(=O)C1CCN(C(=O)Cc2ccc(C)cc2)CC1	83*	-1	-9	-0.4
C=CCN1C(=O)CS/C1=C(\C#N)S(=O)(=O)c1ccc(C)cc1	98	1	-69	-2.9*
Cn1c(=O)c2ncnnc2n(C)c1=O	63*	-3	-22	-2.3*
Cc1cc(C(=O)COC(=O)CSc2nnc(NC3CCCCC3)s2)c(C)n1C1CC1	107	2	-16	0.75
COc1ccc(C(c2ccc3cccnc3c2O)N2CCOCC2)cc1 (stereo unspecified)	102	98*	-64	0.2
O=C(CNS(=O)(=O)c1ccccc1)Nc1ccc2c(c1)OCO2	103	4	56*	0.8
CN(CC(=O)N1CCCCC1)c1nnc(N2CCCC2=O)s1	104	2	-12	-0.25
Cc1cc(NC(=O)CCc2ccccc2)no1	.	.	.	-0.2
CNc1ccccc1C(=O)OCC(=O)c1ccccc1	102	-17	-16	-3.2*
CCOC(=O)c1ccccc1NC(=O)c1ccco1	100	-85	29	0.55
CCOc1ccc(N2CC(C(=O)O)CC2=O)cc1 (stereo unspecified)	103	-1	.	0.25
C1CN2CN3CCN(CN1C3)C2	103	-10	-27	-2.4*
CCOC(=O)c1c(CN2CCOCC2)n(C)c2ccc(O)cc12	68*	.	-1	0.65
NS(=O)(=O)c1ccc(NC(=O)CS)cc1	99	76*	-94	-1.5
Cc1cccc(N2C(=O)C3C(C(=O)NC4CC4)C4C=CC3(O4)C2C(=O)NC2CCCC2)c1 (stereo unspecified)	103	-3	0	-0.7
CS(=O)(=O)c1nc(-c2ccc(Cl)cc2)n[nH]1	100	.	0	-0.55
CSc1nnc(CCNC(=O)C(c2ccccc2)C2CCCC2)n1C (stereo unspecified)	104	-8	-70	-1.3
CC(C)(C)Nc1nc2c(s1)CCCC2	101	78*	9	-0.75
O=C1c2ccccc2C(=O)N1CCSc1ccccc1	100	6	-4	-0.3
SMILES	Polio RdRp inh	MbtI inh	Mtb MenB inh	AID504770
O/N=C/c1c(O)ccc2ccccc12	98	-49	32*	-0.05
COC(=O)c1c(-c2cccs2)csc1NC(=O)c1cc(OC)c(OC)c(OC)c1	73*	.	.	.
O=C(O)CN1C(=O)Cc2ccccc2C1=O	24*	-4	-37	0.25
CC1CCCCC1NC(=O)NC(=O)CSc1nnnn1-c1ccc(Cl)cc1 (stereo unspecified)	104	2	-15	-0.55
S=c1[nH]nc(NCCc2ccc(Cl)cc2)s1	.	.	.	-0.15
Cn1nc(C(=O)Nc2ccc(Cl)cc2)ccc1=O	109	1	-18	0.3
COc1ccc(Cl)cc1NC(=O)c1c(NCc2sccc2C)sc2c1CCCC2	70*	.	.	.
COc1ccc(OCC2CN=C(c3ccccc3CO)O2)cc1 (stereo unspecified)	.	.	.	-0.65
O=C1NC(=O)N(c2ccccc2)C(=O)/C1=C/c1ccccc1	98	3	-40	2.1
S=C1CSc2ccccc2N1	92	78*	-13	-0.8
CC(=O)Nc1ccc2c(c1)ncn2C(C)(C)C	.	-18	.	-0.35
CSC(C)/C(=N/O)c1ccccc1 (stereo unspecified)	.	.	.	-0.1
O=C(COCc1nc2ccccc2s1)Nc1ccc(-c2nnc3n2CCCCC3)cc1	89*	-1	-23	-0.05
O=C1C=CC(=O)N1C1CC1	102	91*	10	-6*
